POLB inh: blocks human DNA polymerase beta activity. 1.3% of 340,000 active. Potency, µM (titrated, usually from 114 µM), inactives show at the highest dose activity change, negative = inhibition, most hits filed as inhibitors. P06746. Pol beta primer extension/strand displacement, fluorescence kinetic. AID 485314; note: % is set by controls: 0 for no effect and ±100 for the full control effect
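Human Pol beta at 10 nM; strand-displacement substrate 50 nM final. Compound exposure 15 min at room temperature before start, reaction 10 min at room temperature.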
Pol kappa inh-1: inhibitors of human DNA polymerase kappa; Q9UBT6; purified Pol kappa, fluorescent DNA synthesis assay, 10 min; Potency, µM (series often up to 107 µM), for the others: at the top dose activity, negative = inhibition, usual class: inhibitors; 0.53% of 400,000 active; note: % is set by controls: 0 for no effect and ±100 for the full control effect
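Fluorescent qHTS in 1536-well format: enzyme (10 nM) and compound sat 15 min at room temperature before 50 nM substrate (final) was added. Signal taken at 0 and 10 min; no-enzyme buffer wells were negative controls.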
Pol eta inh-1: blocks human DNA polymerase eta activity; recombinant Pol eta, fluorescent DNA replication assay; 1.2% of 390,000 active; Q9Y253; Potency, µM (titrated, usually from 114 µM), without a hit: at the highest dose activity change, negative = inhibition, hits mostly inhibitors; AID 588591; note: % is set by controls: 0 for no effect and ±100 for the full control effect
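Fluorescent replication assay: 50 nM final substrate added after a 15 min room-temperature compound preincubation with 10 nM enzyme. Signal taken at 0 min and again at 10 min.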
POLI inh: DNA polymerase iota (human) inhibition; Pol iota fluorescent replication assay, 10 min; Potency, µM (titrated, usually from 115 µM), inactives show at the highest dose activity, negative = inhibition, actives largely listed as inhibitors; 1% of 390,000 active
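Pol iota at 10 nM preincubated 15 min with compounds at room temperature; reaction started with fluorescent substrate, 50 nM final. Fluorescence read kinetically at 0 and 10 min; buffer-only wells as negative control.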
FEN1 inh-1: human FEN1 inhibition; Recombinant FEN1 flap cleavage, fluorescence, 15 min; 0.35% of 390,000 active; AID 588795; Potency, µM (titrated, usually from 114 µM), without a hit: at the highest dose activity change, negative = inhibition, hits mostly inhibitors; P39748; note: % is set by controls: 0 for no effect and ±100 for the full control effect; nearly all actives have a fitted effect of over 65% in size
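Nuclease activity of 10 nM FEN1 was measured after 15 min of room-temperature exposure to titrated compounds, by adding 50 nM flap substrate and reading plates at 0 and 15 min.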
WRN helicase inh-1: inhibitors of human WRN helicase; WRN helicase unwinding, fluorescent forked duplex, kinetic; 0.46% of 360,000 active; Potency, µM (titrated, usually from 114 µM), inactives show at the highest dose activity change, negative = inhibition, actives largely listed as inhibitors; note: % is set by controls: 0 for no effect and ±100 for the full control effect; nearly all actives have a fitted effect of over 55% in size
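Fluorescence dequenching readout, ex 525 nm/em 598 nm, kinetic mode: forked duplex DNA (100 nM final) with adjacent fluorophore and quencher unwound by WRN (20 nM final) with 2 mM ATP. Compound preincubation 15 min, room temperature.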
PGK validate: validation of Trypanosoma brucei phosphoglycerate kinase inhibitors. Potency, µM (titrated, usually from 57.5 µM), for inactives: at the top dose activity change, negative = inhibition, most hits filed as inhibitors. 79% of 500 active. TbPGK coupled GAPDH assay, Kinase-Glo luminescence. shares compounds with Pol kappa inh-1. AID 686980; note: % is set by controls: 0 for no effect and ±100 for the full control effect; nearly all actives have a fitted effect of over 65% in size
POLI cherry-pick: Inhibitors of human DNA polymerase iota, confirmation; shares compounds with Pol kappa inh-1; Pol iota primer extension, TAMRA/BHQ fluorescence; Potency, µM, most hits filed as inhibitors; 77% of 1,500 active
Pol kappa inh-2: Pol kappa (human) inhibition, cherry-pick confirmation | shares compounds with Pol eta inh-1 | purified Pol-kappa, fluorescent strand-displacement substrate | Potency, µM, most hits filed as inhibitors | 76% of 920 active | AID 720501
Pol eta inh-2: Pol eta (human) inhibition, cherry-pick confirmation; shares compounds with Pol eta inh-1; Pol eta primer extension, TAMRA/BHQ fluorescence, 10 min; Potency, µM, usual class: inhibitors; 64% of 2,600 active; AID 720502
FEN1 inh-2: confirmation of human FEN1 inhibitors | shares compounds with FEN1 inh-1 | FEN1 flap cleavage, TAMRA/BHQ2 fluorogenic DNA substrate | Potency, µM, actives largely listed as inhibitors | 79% of 880 active | AID 720498; note: nearly all actives have a fitted effect of over 60% in size
WRN helicase inh-2: WRN helicase inhibition, cherry-pick retest; WRN helicase DNA unwinding, fluorescence kinetic; Potency, µM (series often up to 57.1 µM), without a hit: at the top dose activity, negative = inhibition, actives largely listed as inhibitors; 63% of 610 active; AID 720497; shares compounds with WRN helicase inh-1; note: nearly all actives have a fitted effect of over 65% in size
TO DNA binding: counter-screen for WRN helicase inhibitors: DNA binding. shares compounds with WRN helicase inh-1. thiazole orange DNA binding displacement, fluorescence. Potency, µM (doses to about 57.1 µM), without a hit: top-dose activity change, negative = inhibition, hits mostly inhibitors. 10% of 610 active. AID 720499;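 note: drop in dye fluorescence marks compound binding to DNA; % is set by controls: 0 for no effect and ±100 for the full control effect; nearly all actives have a fitted effect of over 60% in size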
BLM counter: BLM helicase inhibition, WRN selectivity check; Potency, µM (highest dose often 57.1 µM), for inactives: top-dose activity change, negative = inhibition, actives largely listed as inhibitors; shares compounds with WRN helicase inh-1; Recombinant BLM helicase DNA unwinding, red fluorescence; 60% of 610 active; note: nearly all actives have a fitted effect of over 60% in size
Target sequence (P54132 whole entry, looked up): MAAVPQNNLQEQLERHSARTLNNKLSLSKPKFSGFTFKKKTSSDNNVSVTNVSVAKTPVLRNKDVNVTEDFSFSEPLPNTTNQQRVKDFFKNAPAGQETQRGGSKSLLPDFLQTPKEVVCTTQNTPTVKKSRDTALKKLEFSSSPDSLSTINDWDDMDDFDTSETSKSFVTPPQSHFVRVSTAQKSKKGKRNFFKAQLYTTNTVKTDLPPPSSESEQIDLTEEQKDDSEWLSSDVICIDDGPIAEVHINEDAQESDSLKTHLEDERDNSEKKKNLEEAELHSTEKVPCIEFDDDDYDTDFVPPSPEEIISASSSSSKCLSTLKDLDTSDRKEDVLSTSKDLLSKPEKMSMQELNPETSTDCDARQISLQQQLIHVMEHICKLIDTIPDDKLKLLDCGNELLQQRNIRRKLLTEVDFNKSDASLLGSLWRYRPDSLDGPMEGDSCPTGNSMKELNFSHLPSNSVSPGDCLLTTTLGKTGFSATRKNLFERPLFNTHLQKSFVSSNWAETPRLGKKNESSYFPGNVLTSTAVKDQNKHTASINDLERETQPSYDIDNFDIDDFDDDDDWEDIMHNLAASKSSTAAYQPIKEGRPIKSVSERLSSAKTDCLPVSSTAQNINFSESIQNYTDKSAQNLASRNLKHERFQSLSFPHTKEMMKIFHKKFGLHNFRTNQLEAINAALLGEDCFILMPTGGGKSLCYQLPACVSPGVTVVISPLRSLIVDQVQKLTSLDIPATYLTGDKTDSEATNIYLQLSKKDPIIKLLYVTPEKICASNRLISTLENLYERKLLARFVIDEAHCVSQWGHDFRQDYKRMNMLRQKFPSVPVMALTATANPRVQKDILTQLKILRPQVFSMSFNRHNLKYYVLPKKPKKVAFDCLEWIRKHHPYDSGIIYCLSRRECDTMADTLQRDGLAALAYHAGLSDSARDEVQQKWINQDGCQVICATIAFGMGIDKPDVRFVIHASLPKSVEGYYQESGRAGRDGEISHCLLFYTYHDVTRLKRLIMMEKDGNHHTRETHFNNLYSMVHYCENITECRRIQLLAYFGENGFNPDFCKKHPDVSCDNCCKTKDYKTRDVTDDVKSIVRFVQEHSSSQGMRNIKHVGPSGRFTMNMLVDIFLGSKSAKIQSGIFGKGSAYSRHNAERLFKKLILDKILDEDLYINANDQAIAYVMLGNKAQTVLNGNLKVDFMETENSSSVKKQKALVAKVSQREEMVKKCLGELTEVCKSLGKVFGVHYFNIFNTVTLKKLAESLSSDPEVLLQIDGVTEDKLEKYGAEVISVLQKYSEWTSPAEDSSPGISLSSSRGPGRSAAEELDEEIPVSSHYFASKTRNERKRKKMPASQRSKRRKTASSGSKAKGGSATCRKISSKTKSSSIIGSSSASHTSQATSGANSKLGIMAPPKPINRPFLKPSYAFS
Active calls of the source: *; ? = inconclusive; . = no result given; ! = a repeat was not active; [ ] = remark or other dose. An excerpt weighted towards active compounds, which were near 2.4% of everything screened. Calls come from the whole dose curve; as a rule, active = well fitted curve in the direction sought with a large enough effect; inconclusive = small, poorly fitted or top-dose-only effect, or another doubt; inactive = no such curve, though single readings can be large; an effect the other way counts as inactive or inconclusive. Potency is the fitted concentration of half-maximal effect.

SMILES	POLB inh	Pol kappa inh-1	Pol eta inh-1	POLI inh	FEN1 inh-1	WRN helicase inh-1	POLI cherry-pick	Pol eta inh-2	FEN1 inh-2	WRN helicase inh-2	TO DNA binding	BLM counter	others
NC[C@H](O)c1ccc(O)c(O)c1	-3%[57.1 µM]	0.71µM*!	-4%	4µM*!	-12%	-6%[11.6 µM]	1.5*	1.9*	34*	.	.	.
CN(Cc1ccccc1)C(=O)c1cccc(NC(=O)c2nsc3ccccc23)c1	-3%	-4%[60.1 µM]	-18%	14%	6%	.	.	.	.	.	.	.
CC1(C)Cc2nc3sc4c(=O)n(CC(=O)NCc5ccccc5)cnc4c3cc2CO1	6%	-1%	-15%	24%	6%	9%	.	.	.	.	.	.
COc1ccc(S(=O)(=O)Nc2cc3c(cc2NCc2ccccc2)n(C)c(=O)n3C)cc1OC	-3%	-11%	-8%	-1%	-7%	.	.	.	.	.	.	.
CN1CCN(CCCNc2nc3ccccc3c3nc(-c4ccccc4)nn23)CC1	.	-2%	9%	18%	?	2%	.	.	.	.	.	.
O=C(Nc1cccc(-c2cnc3ccccc3n2)c1)c1cccc(NC(=O)c2ccco2)c1	?	-22%	6%	14%	-26%	?	.	.	.	-29%	1%	?
O=C(O)CC(C(=O)O)N1C(=O)/C(=C/C=C/c2ccco2)SC1=S (stereo not drawn)	0.79µM*	-96%	0.89µM*	1.6µM*	?	10µM*	5.3*	3*	11*	3.8µM*	3.8µM*	4.8µM*	PGK validate=2.9µM*
O=C(COC(=O)c1ccccc1)Nc1ncc([N+](=O)[O-])s1	.	22µM*	0.79µM*	2.2µM*	45µM*	3µM*	2.7*	1.7*	67*	3.4µM*	24µM*	1.1µM*	PGK validate=3.3µM*;Pol kappa inh-2=0.75*
C=CCN1C(=O)/C(=C2/Sc3ccccc3N2CCCS(=O)(=O)O)SC1=S	45µM*	?	3.2µM*	?	?	?	?	38*	.	22µM*	-5%	22µM*
Nc1nc(N2CCN(C(=O)c3ccco3)CC2)nc2ccc(Br)cc12	-10%	-1%	-22%	0%	-35%	-5%	.	.	.	.	.	.	PGK validate=?
Cc1ccc2c(c1)CCCN2C(=O)c1cnn2c1NC(=C1CC1)C=C2C(F)F	.	-6%	.	-2%	-15%	.	.	.	.	.	.	.
O=C(CCCN1C(=O)/C(=C/c2ccco2)SC1=S)Nc1ccccc1C(=O)O	-122%	?	11µM*	22µM*	?	32µM*	34*	19*	.	19µM*	-15%	24µM*	Pol kappa inh-2=8.4*
N#C/C(=C\c1ccc(O)c(O)c1)C(=O)Nc1cccc2ncccc12	0.79µM*	4µM*	2.8µM*	3.2µM*	45µM*	14µM*	6.7*	3.8*	?	4.3µM*	12µM*	1.7µM*
COc1ccc2[nH]c(=O)c(-c3noc(-c4ccccc4)n3)cc2c1	-49%	2%	?	?	?	?	42*	67*	.	22µM*	45%	6.1µM*
COc1ccc(CCC(=O)NO)cc1	.	14%	.	19%	-2%	.	.	.	.	.	.	.
CCSc1nnc(NC(=O)CSc2sc3c(O)cc(=O)[nH]c3c2C#N)s1	35µM*	20µM*	3.5µM*	3.5µM*	35µM*	18µM*	42*	24*	.	19µM*	?	?	Pol kappa inh-2=9.5*
Cc1cc(C)cc(OCC(O)CN2CCC(CN3C(=O)c4cccc5cccc(c45)C3=O)CC2)c1 (stereo not drawn)	3%	-12%	?	17%	?	37%	.	.	?	.	.	.
C=CCOC(=O)c1cc(-c2ccc(/C=C3\C(=O)NC(=O)C(C#N)=C3C)o2)ccc1Cl	13µM*	28µM*	3.5µM*	?	79µM*	11µM*	67*	30*	.	15µM*	?	6.8µM*
NS(=O)(=O)c1ccc(CCNC(=O)c2ccc3nccnc3c2)cc1	.	32µM*	3.2µM*	20µM*	?	32µM*	17*	12*	?	17µM*	?	7.6µM*	Pol kappa inh-2=4.2*
COCCCNC(=O)/C(C#N)=C/c1ccc(OCC(=O)O)c(OC)c1	3.5µM*	22µM*	2.5µM*	10µM*	?	?	19*	27*	.	19µM*	?	5.4µM*
CCOCCCNC(=O)c1c(NC(=O)c2nc(SCC)ncc2Cl)sc2c1CCCC2	.	0%	.	-1%	14%	.	.	.	.	.	.	.
COc1ccc(C(=O)Nc2nc(-c3ccc([N+](=O)[O-])cc3)c(-c3ccc(OC)cc3)s2)cc1	68%	?	?	-6%	-25%	?	.	.	.	-11%	5%	-11%

Screening data as filed in PubChem.
